Assay results reported in ChEMBL document CHEMBL4513216, “Probing the Open Global Health Chemical Diversity Library for Multistage-Active Starting Points for Next-Generation Antimalarials” (ACS Infect Dis, 2020).
Hit rate of the full screen: of about 65,000 compounds, about 2,100 (3.2%) showed an effect of 50% or more. The median lay at about -52%. Many of the other results were omitted from the sample, so strong results are more common in it than they were.

The compounds below were run on Plasmodium falciparum (assay: Screen against P. falciparum Asexual Blood Stage (ABS), at 5uM). Conditions: tested at 5 uM.
Assay type: functional, Dd2

Structure (SMILES)	INHIBITION [%]
Cc1cc2ccccc2n1CCC(=O)NCc1ncc[nH]1	-0.748
COc1c(CNCC(O)c2cccc(F)c2)c(C(C)C)nn1C (configuration not stated)	63.5
COc1cccc(-c2ncc(CN3C[C@H]4CC[C@@H](C3)N(C)C4=O)s2)c1	-211
CCc1nnc2n1CC(CNCC1CCCC1)CC2 (configuration not stated)	-108
Cc1oc(C)c(C(=O)NCc2ccccc2CN(C)C)c1C	57.3
CC(C)(C)NC(=O)c1ccn(COc2ccccc2Cl)n1	-35.7
O=C([C@H]1CCCO1)N1CCC2(CCCN(CCOc3ccccc3)C2)C1 (some centres not stated)	-41
Cc1nc(C2CCCN2Cc2nnc(C3CC3)o2)no1 (configuration not stated)	-171
CN(C)CC(C)(C)Cn1cnc(-c2ccccc2)c1-c1cccc(O)c1	50.9
O=C(N1CCc2ccccc2CC1)C1(O)Cc2ccccc2C1	58.7
CNS(=O)(=O)c1cccc(C(C)NCc2ccc(F)cc2F)c1 (configuration not stated)	-3.64
C[C@@H]1CN(c2nc(N)nc3c2CCC3)C[C@]1(C)O	-48.4
Cn1ccnc1SCCNC1CCN(c2nc3ccccc3s2)CC1	59.7
O=C(NCC1(O)CCOCC1)c1ccc(F)cc1	-171
c1cnc(N2CC3(CCN(C4CCOCC4)CC3)c3ccccc32)nc1	64
COc1ccc(NC2CCCN(Cc3cnc(N(C)C)s3)C2)cc1OC (configuration not stated)	-54.2
C[C@@H]1CN(c2nc3c(cc2C(N)=O)CCC3)CC[C@@]1(O)C1CCC1	-80.6
Cc1ccc(CN2CC[C@@H]3[C@@H](CO[C@H]3CN3CCN(C)CC3)C2)cc1	-1.6
CC(NC1(CNS(C)(=O)=O)CCCC1)c1ccccc1 (configuration not stated)	68.9
CCN1CCC2(CC1)CC(COC)N(Cc1csc(C)n1)C2 (configuration not stated)	-19.2
Cc1cc(N2CCC(c3ncc[nH]3)CC2)c2ccccc2n1	62.6
COCCN1CC[C@@H](OC)[C@@H]1Cc1ccccc1	1.53

Structure (SMILES)	INHIBITION [%]
CN(C)c1ncc2c(n1)C1(CCN(Cc3ccccc3F)C1)COC2 (configuration not stated)	4.25
COC1(CNC(=O)NCCOc2ccccc2)CCSC1 (configuration not stated)	-45.4
CCCNC(=O)c1cc(-c2cnc(N3CCCC3)nc2)cn1C	-151
Cc1cc(C(=O)N2CCc3ncnc(-c4cnn(C)c4)c3CC2)c(C)o1	-23.2
Cn1cc(C[C@H]2[C@H](N3CCOCC3)CCN2c2ncc(F)cn2)cn1	-63.8
Cc1cccc(C(=O)N2CCO[C@H]3[C@H](OCCN(C)C)CC[C@@H]32)n1	-57.1
O=S(=O)(c1ccc(-c2cnco2)cc1)N1CCCC(O)(CO)CC1 (configuration not stated)	-40.8
OCCCN1CCc2onc(C(c3ccccc3)c3ccccc3)c2C1	49.4
CCN1CCC(CNS(=O)(=O)N2CCc3ccccc3C2)C1 (configuration not stated)	53.9
COCC1CC2(CCN(C(C)=O)CC2)CN1Cc1csc(C)n1 (configuration not stated)	-7.46
COc1ccc(C[C@H]2CN(C3CCOCC3)CC[C@H]2OCC2CC2)cc1	68.4
CC1CCCCN1CCNC(=O)c1ccn(-c2cccc(F)c2)n1 (configuration not stated)	64.3
CC(c1ccncn1)N(C)Cc1cc2cc3c(cc2[nH]c1=O)OCO3 (configuration not stated)	-84.5
CC(C)(C)NC(=O)N1CCC(Oc2ccc(C(F)(F)F)cn2)CC1	-12
C[C@@H](CO)NC(=O)c1ccc2nc(NS(C)(=O)=O)sc2c1	-104
CCN(CC)CCNc1ncc(-c2cc(C)no2)c(-c2ccoc2C)n1	61.9
CCC1=NC(SCC(=O)c2ccccc2)c2cc(CC)sc2N1 (configuration not stated)	-23.2
CCc1nnc2n1CCN(Cc1cccc3c1OCCO3)C2	43.7
Cn1cnnc1C1CCCN(C(=O)NCCn2ccnc2)C1 (configuration not stated)	-164
Cc1cccc(C(C(=O)N(C)Cc2cc(C)no2)N(C)C)c1 (configuration not stated)	49.9
Cn1nccc1CNC(=O)Nc1cc(C(F)(F)F)c[nH]c1=O	-32.9
CC(C)N1CCC(CNC(=O)CCc2cc(F)ccc2F)C1 (configuration not stated)	7.8

Structure (SMILES)	INHIBITION [%]
OC1(CN2CCCC2)CCCN(Cc2ccc(F)cc2Cl)C1 (configuration not stated)	58.3
Cn1nc(C2CCCNC2)c2c(C(=O)NC3CC3)cc(C3CC3)nc21 (configuration not stated)	-98.6
CC(C)N1CCC(C(=O)N2CCCN(c3ccccc3)CC2)CC1	-38.1
Cc1nc(COC[C@H]2CCC[C@]23CN(C2CCOC2)CCO3)cs1 (some centres not stated)	-51.5
O=C(Cc1c[nH]c2ccccc12)N1CCC(Nc2cccnn2)CC1	-48
CCOCC1c2c(cnn2C)CCN1C(=O)c1ccncn1 (configuration not stated)	-224
COCCO[C@H]1CCN(Cc2cccnc2)[C@H]1Cc1cccnc1	3.22
Cc1cc(C)n(CC(C)Nc2nc(C)nc3c2CCNC3)n1 (configuration not stated)	2.63
CSc1ccc(C(C(=O)O)N2CCC(CO)CC2)cc1 (configuration not stated)	-79.3
CCN(CC)S(=O)(=O)N1C[C@@H](O)[C@H](Oc2cccc(F)c2)C1	-6.79
Cc1ccc(N(CCC#N)C(=O)CN2CCCC2c2cccs2)cc1 (configuration not stated)	13.3
CCN(CC1CCOC1)S(=O)(=O)Cc1ccccc1Cl (configuration not stated)	-53.1
Cc1ncsc1CN1C[C@H](C(=O)NC2CCCC2)[C@@H]2CCO[C@@H]2C1	1.73
Cc1nc(N(C)CCN(C)C)c2cnn(C)c2n1	-71.9
COc1cc(-c2ccc(F)c3c2OC(CN)C3)cc(OC)c1OC (configuration not stated)	-12.8
Cc1cccc(CN2C(=O)CCC23CCN(Cc2ccoc2)CC3)n1	-81
OC1(CN2CCCC2)CCCN(Cc2c[nH]c(CC3CCCC3)n2)C1 (configuration not stated)	37.2
Cc1cc(NC(=O)c2ccc(CN3CC[C@H](O)C3)cc2)ccc1F	21.2
O=C([C@H]1C[C@@H]2CCN(c3cccc(F)c3)C[C@H]2O1)N1CCCC1	-20.3
Cc1cccc(CN(Cc2cccnc2)C2CC(C)(C)NC(C)(C)C2)n1	42.9
Cn1ccnc1CN1CCCC1CCc1ccccc1 (configuration not stated)	37.6
CC(C)c1cc(NC(=O)c2ccc(C(=O)NC(C)(C)C)cc2)[nH]n1	64

Structure (SMILES)	INHIBITION [%]
CCN(C(=O)C1=NN(c2ccccc2)C(=O)CN1)c1ccccc1	-66.6
O=C(c1ccsc1)N1C[C@@H]2CCN(c3cccnc3)C[C@@H]2C1	-7.89
CC(NCC1(N(C)C)CCOCC1)c1ccc(S(C)(=O)=O)cc1 (configuration not stated)	-56.25
COCC(=O)N1CCC2(C1)c1ccccc1S(=O)(=O)N2C (configuration not stated)	-58.6
CC(=O)N1CCC(n2ccc(-c3cnc(NCC(C)C)nc3)n2)CC1	-32.2
Cc1cc(-c2cnc(N3CCN(C)CC3)nc2C(C)C)on1	52.5
COc1ccc(OC)c(CN2CCC(c3cc(O)nc(C)n3)C2)c1 (configuration not stated)	-1.68
Cn1c(=O)c2c(n3ncnc13)NC(=O)CC2c1cccc(Br)c1 (configuration not stated)	-61.2
CN1CCCC(Cc2cncc(C(=O)N3CCOCC3)c2)C1 (configuration not stated)	-133
CC(C)NC(=O)N1CC[C@@H](N(C)C)[C@@H]1Cc1ccccc1	16.7
Cc1cc(C(=O)NCCN2CCCC(C)C2)nn1C (configuration not stated)	-67.5
CN1CCC(N(CCc2ccccc2)C(=O)c2ccc(C#N)cc2)CC1	28.4
CN(CCO)c1nc(-c2ccccn2)nc2c1CCNC2	-79.2
CN1CCOC(CNC(=O)C2(c3ccccc3)CCC2)C1 (configuration not stated)	-66.7
O=c1[nH][nH]c2cn(-c3ccc(Cl)cc3)c(=O)n12	-27.8
CC(=O)NCc1nn(C)c2c1CN(Cc1ccsc1)C2	-24.6
O=C(Nc1ccccc1Cn1cccn1)N1CCCC(N2CCCC2)C1 (configuration not stated)	-31.7
CCC(CO)N(Cc1ccsc1)Cc1cccc(O)c1 (configuration not stated)	67.6
CN(C)CCOCc1nnc2n1CCN(Cc1ccc(F)cc1)CC2	-137
COC1CCN(CCNC(=O)NCC(C)c2cccc(C)c2)CC1 (configuration not stated)	54.5
CCOCC1CN(Cc2cccnc2OC)Cc2cnn(C)c21 (configuration not stated)	-60.6
Cc1nn(C)c(N2CCOCC2)c1CNCc1ccc2c(c1)OCO2	64.5

Structure (SMILES)	INHIBITION [%]
NC(=O)c1ccn(COc2ccccc2Cl)n1	-63.1
COc1cccc(CNCC2CCN(CC(C)O)CC2)c1OC (configuration not stated)	-2.28
NCCCNS(=O)(=O)Cc1ccc(Br)cc1	-29.3
NC(=O)NCCC(=O)NCc1cccnc1N1CCc2ccccc2C1	-73
CCc1nc(C2CCCN2Cc2nc3ccccc3o2)no1 (configuration not stated)	-23.2
Cc1noc(C)c1C(=O)NCC1CCCCN1Cc1ccccc1 (configuration not stated)	-3.72
c1nc(CCNc2nc(C3CC3)nc3c2CCNCC3)c[nH]1	-79.3
CC(C)[C@H](NS(C)(=O)=O)C(=O)NCc1cc(-c2ccco2)nn1C	-141
CCC(CN1CCCC1)n1cncc1-c1cnn(-c2ccc(F)cc2)c1 (configuration not stated)	43
CC(C)N(C)C(=O)c1ccc(CNc2ccncc2Cl)cc1	24.6
CN(Cc1ccco1)C[C@H]1OC[C@@H]2CCN(Cc3ccsc3)C[C@@H]21	67.3
COc1ccc(NCC2(O)CCNCC2)cc1OC	-115
Cc1c[nH]c(C2CCCN(C(=O)CCc3c(C)n[nH]c3C)C2)n1 (configuration not stated)	-98.1
CCOc1ccc(Cl)c(C(=O)NCCC(=O)Nc2ccccn2)n1	31.1
Cc1cccnc1C(Cc1ccsc1)NCc1cnc(N(C)C)nc1 (configuration not stated)	66.6
Cc1ccc(S(=O)(=O)NCC2(O)CCOc3ccccc32)s1 (configuration not stated)	-36.2
Clc1cc(NCc2nccs2)nc2[nH]ccc12	-72
Cn1cc(C(=O)NCCc2ccc(OC3CCCC3)cc2)ccc1=O	-53.4
OCCCNc1nc(O)c2c(n1)-c1ccccc1CC21CCCCC1	4.32
